# The full list was thinned out, with hits kept by preference.
# HT1080-NT tox – kills 2HG-producing HT-1080-NT fibrosarcoma cells; HT-1080-NT fibrosarcoma viability, CellTiter-Glo ATP luminescence, 48 h; Potency, µM (series often up to 46.1 µM), for the others: top-dose activity, negative = less viability, most hits filed as cytotoxic; 1.6% of 360,000 active;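 note: NT is the 2HG producing partner of a matched IDH1 knockdown line; potency is the fitted concentration of half-maximal effect; 0% = DMSO-treated cells and -100% = media-only wells without cells; nearly all actives have a fitted effect of over 55% in size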
#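 Viability by CellTiter-Glo luminescence after 48 h compound exposure at 37C of HT-1080-NT cells (750/well, RPMI, 5% FBS). % activity scaled between DMSO wells and medium-only wells, then curve-fitted and categorized by curve class.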
# TDP1 cell noCPT – qHTS for Inhibitors of human tyrosyl-DNA phosphodiesterase 1 (TDP1): qHTS in cells in absence of CPT; DT40 Tdp1-/- hTDP1 cells, no CPT, ATP luminescence, 48 h; Potency, µM (highest dose often 46.2 µM), without a hit: at the top dose activity change, negative = growth inhibition, usual class: inhibitors; 15% of 420,000 active; note: potency is the fitted concentration of half-maximal effect; nearly all actives have a fitted effect of over 55% in size
#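 DT40 Tdp1-/-;hTDP1 cells, no CPT (DMSO vehicle only), 400 cells/well; compounds pin-transferred; ≥48 hr, 37 °C; CellTiter-Glo 30 min RT dark, luminescence read.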
# IL-1B inflam inh – inflammasome signaling inhibition, IL-1 beta readout. THP-1 LPS/ATP IL-1B secretion, AlphaLISA, 16 h; hits give low values. activity change, % at 57.5 µM. 4.7% of 360,000 active; in the data active = activity change below about -50%; inconclusive = mostly about -30% to -49%
#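 THP-1 cells pretreated 1 hr with compounds (up to 57.5 uM final), then stimulated with LPS (250 ng/mL final) plus ATP (1.25 mM final); secreted IL-1B measured by AlphaLISA after 16 hr, decreased signal indicating inhibition.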
# 12-LOX inh – inhibitors of human 12S-lipoxygenase ALOX12. P18054. purified 12hLO, xylenol orange hydroperoxide absorbance. Potency, µM (top dose mostly 108 µM), for the others: top-dose activity change, negative = inhibition, most hits filed as inhibitors. 1.1% of 580,000 active; note: potency is the fitted concentration of half-maximal effect
# Target sequence (P18054 whole entry, looked up): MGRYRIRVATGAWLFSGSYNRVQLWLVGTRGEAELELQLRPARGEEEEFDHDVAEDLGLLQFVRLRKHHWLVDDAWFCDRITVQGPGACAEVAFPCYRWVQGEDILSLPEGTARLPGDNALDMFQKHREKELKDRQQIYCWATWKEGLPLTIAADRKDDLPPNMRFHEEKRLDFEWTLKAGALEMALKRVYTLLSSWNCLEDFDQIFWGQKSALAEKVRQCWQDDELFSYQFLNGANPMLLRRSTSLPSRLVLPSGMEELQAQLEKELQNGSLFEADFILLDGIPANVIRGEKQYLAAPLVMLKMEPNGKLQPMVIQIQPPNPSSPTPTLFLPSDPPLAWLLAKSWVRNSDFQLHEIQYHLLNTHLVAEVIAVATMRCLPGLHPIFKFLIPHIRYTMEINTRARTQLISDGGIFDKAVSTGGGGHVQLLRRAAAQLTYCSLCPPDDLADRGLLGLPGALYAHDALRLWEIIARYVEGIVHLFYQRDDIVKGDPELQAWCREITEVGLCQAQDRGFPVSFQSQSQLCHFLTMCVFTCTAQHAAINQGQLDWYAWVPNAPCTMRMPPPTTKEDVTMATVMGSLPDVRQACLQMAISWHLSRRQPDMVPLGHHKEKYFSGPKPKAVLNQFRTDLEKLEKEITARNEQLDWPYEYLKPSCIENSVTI
#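 Purified human 12hLO (150 nM final) in 25 mM Hepes, 0.01% Triton X-100, pH 7.0 was preincubated 15 min at room temperature with compound. Then 40 uM arachidonic acid was added, 30 min. Hydroperoxide was read by Fe-XO absorbance ratio 573/405 nm.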
# TDP1 cell CPT – DT40-hTDP1 cell growth loss with CPT; Potency, µM (top dose mostly 46.2 µM), without a hit: at the top dose activity change, negative = growth inhibition, usual class: inhibitors; 12% of 420,000 active; chicken DT40 Tdp1-/-;hTDP1 cells + 20 nM CPT, ATP luminescence, 48 h; note: potency is the fitted concentration of half-maximal effect; nearly all actives have a fitted effect of over 55% in size
#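 Chicken DT40 Tdp1-/- cells complemented with human TDP1, 400 cells/well, exposed to compounds plus 20 nM camptothecin for at least 48 h at 37 C; viability read as ATP content by CellTiter-Glo luminescence.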
# HT1080 IDH1KD tx – kills HT-1080 cells with IDH1 knockdown; AID 686971; HT-1080 IDH1 knockdown viability, ATP luminescence, 48 h; Potency, µM (highest dose often 46.1 µM), for the others: at the highest dose activity, negative = toxicity, hits mostly cytotoxic; 2% of 360,000 active;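 note: potency is the fitted concentration of half-maximal effect; 0% = DMSO wells and -100% = cell-free medium wells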
#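 Assay cells: HT-1080 with IDH1 knockdown, 750 per well, RPMI/5% FBS. Exposure: 48 h at 37 °C following 2 h pre-incubation. Read: CellTiter-Glo luminescence; fitted concentration-response, curve class assigned.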
# An asterisk follows results filed as active; i = inactive; ? = inconclusive; . = no result shown; ! = repeats disagree; [ ] = remark or other dose. Unless noted, calls come from the whole dose curve; as a rule, active = well fitted curve in the direction sought with a large enough effect; inconclusive = small, poorly fitted or top-dose-only effect, or another doubt; inactive = no such curve, though single readings can be large; an effect the other way counts as inactive or inconclusive. Unless noted, % is set by controls: 0 for no effect and ±100 for the full control effect.
SMILES,HT1080-NT tox,TDP1 cell noCPT,IL-1B inflam inh,12-LOX inh,TDP1 cell CPT,HT1080 IDH1KD tx
Cc1ccc(/C=N/n2cc(-c3ccccc3)[nH]c2=S)s1,-6%,5.2µM*,11,-31%,8.2µM*,1%
COC(=O)c1ccccc1NC(=O)/C=C/c1cc(OC)c(OC)c(OC)c1,-4%,21µM*,-85*,0%,21µM*,-8%
CC(C)Sc1nc2c(c(=O)[nH]c(=O)n2C)n1CCCc1ccccc1,.,.,.,2%,.,.
CC(C)c1nc2n(n1)C1(CCCCC1)[C@@H]1CCCC[C@@H]1N2,.,23µM*,.,-11%,?,.
COC(=O)c1ccc(-n2c(C)cc(/C=N/Nc3nc(C)cc(=O)[nH]3)c2C)cc1,0%,16µM*,13,64%,15µM*,-13%
CCOC(=O)Cn1nnnc1CN(Cc1ccc(OC)cc1)Cc1cc2cc(C)cc(C)c2[nH]c1=O,-1%,26µM*,0,3%,23µM*,-4%
c1ccc(C(c2ccccc2)N2CCCC3(CCNCC3)C2)cc1,.,6.5µM*,.,2%[57.4 µM],9.2µM*,.
O=C(Nc1nc2ccc3ccccc3c2s1)c1ccc(N2CCCCC2)c([N+](=O)[O-])c1,26%,?,-14,-16%,?,22%
CC1=NS(=O)(=O)N(Cc2ccccc2)C=C1C(=O)OCc1nc(-c2ccccc2F)no1,.,.,.,51%,.,.
CC(=O)/C(=N/Nc1ccccc1)Sc1nnc(C(O)c2ccccc2)n1-c1ccccc1 (stereo not given),7%,?,-14,-7%,?,9%
CCCCc1nnc2c(N(C)S(=O)(=O)c3ccc(C)cc3)nc3ccccc3n12,-3%,?,22,-12%,-27%,11%
O=C(c1ccccc1)c1cc([N+](=O)[O-])ccc1N1CCOCC1,1µM*,0.82µM*,31,-14%,0.73µM*,0.73µM*
C=CCOC(=O)c1sc(NC(=O)c2ccc(OC)cc2)nc1C,?,6%,-2,-5%,12%,1.8µM*
COc1cccc(C2=Cc3ccc(F)cc3C(CC(C)=O)N2c2ccc(C#CC3(O)CCCCC3)cc2)c1 (stereo not given),?,?,-18,16µM*,?,?
CCO[C@H]1CN(C(=O)Cn2ncc3ccccc3c2=O)C[C@@H]1O,.,.,.,18%,.,.
Cc1ccc(Cn2cc(/C=N/Nc3ccc([N+](=O)[O-])cn3)c3ccccc32)cc1,?,16µM*,2,-6%,?,?
Cc1ccc(S(=O)(=O)N2CC3C(=O)C[C@@H](c4ccccc4)N(S(=O)(=O)c4ccccc4Cl)C3CC2c2ccccc2)cc1 (stereo not given in full),-1%,-30%,-14,-3%,2%,0%
COC(=O)c1ccc(COc2ccc(/C=C(\C#N)c3nc4ccccc4[nH]3)cc2OC)o1,0%,5.8µM*,0,0%,7.3µM*,3%
COc1ccc(/C=C2\SC(=O)N(CC(=O)Nc3cccnc3)C2=O)cc1OC,-11%,?,-14,0%,?,-9%
CCCCSc1nnc([C@H](C)NC(=O)OC(C)(C)C)o1,4%,-6%,5,10%,-11%,-18%
COCC(=O)NNC(=S)NCC(C)C,.,.,.,1%,.,.
COc1ccc(NS(=O)(=O)c2cccc(C(=O)N3CCN(Cc4cc(OC)ccc4OC)CC3)c2)cc1,-8%,?,-15,?,?,-6%
Cc1cc(N2CCN(C(=O)c3ccco3)CC2)c2ccccc2n1,3%,-14%,-2,122%,-15%,-3%
O=C(NCCc1c[nH]c2ccccc12)OCCCCOC(=O)NCCc1c[nH]c2ccccc12,?,23µM*,-51*,-16%,18µM*,?
CCCc1ccc(S(=O)(=O)N2CCC(c3nnnn3-c3ccc(OC)cc3)CC2)cc1,.,-19%,.,-7%,-29%,.
SMILES,HT1080-NT tox,TDP1 cell noCPT,IL-1B inflam inh,12-LOX inh,TDP1 cell CPT,HT1080 IDH1KD tx
O=C(c1cc(-c2ccccc2)n[nH]1)N1CCN(S(=O)(=O)c2ccccc2)CC1,4%,?,-29,431%,?,8%
COc1ccc(-c2cc(C3CCN(c4ccc(C(C)=O)cc4[N+](=O)[O-])CC3)[nH]n2)cc1,?,5.2µM*,-71*,-16%,5.8µM*,?
Cc1cc(C(=O)Nc2ccc(Cl)cc2)c(C)n1-c1ccccc1,?,-25%,-91*,i,0%,?
N=c1c(-c2nc3ccccc3[nH]2)cc(C(=O)c2cccs2)nn1-c1ccccc1,4%,23µM*,-27,.,29µM*,8%
COc1cccc(-c2cc(C(=O)N3CCC4(CC3)[C@H](O)C[C@@H]4OC)[nH]n2)c1,.,.,.,-8%,.,.
Cc1cc(O)c2c(C)c(CC(=O)NCc3ccco3)c(=O)oc2c1,.,.,.,-9%,.,.
Cc1ccc2c(c1)NC(=O)c1cccnc1O2,.,-23%,.,-16%,0%,.
COc1ccc(N(CC(=O)N2CCN(c3cccc(C)c3)C(C)C2)S(=O)(=O)c2c(C)n[nH]c2C)cc1 (stereo not given),-5%,?,-61*,-19%,?,-21%
COc1ccc(CNC(=O)C2=NO[C@@H]3CN(c4ccccn4)C[C@H]23)cc1OC,.,.,.,4%[176 µM],.,.
COc1ccc(CNS(=O)(=O)CCNCc2ccccc2OC)cc1,0%,-25%,6,2%,-16%,1%
O=C(CSCC(=O)c1ccc([N+](=O)[O-])cc1)c1ccc([N+](=O)[O-])cc1,-3%,?,9,.,21µM*,0%
O=C(COc1cccc(C(F)(F)F)c1)NCC(c1ccco1)N1CCCC1 (stereo not given),-1%,?,-23,-25%,-10%,-11%
COc1ccc(Oc2cc(C(F)(F)F)nc(N(C)C)n2)cc1,-5%,-24%,?,1%,-3%,-1%
CCN(CC(=O)Nc1ccccc1C(F)(F)F)C(=O)c1ccc2c(=O)n3c(nc2c1)CCC3,13%,13%,6,482%,8%,11%
COn1c(=O)c(-c2cccs2)[n+]([O-])c2ccccc21,4%,12µM*,0,?,16µM*,10%
COc1ccc(Cl)cc1NC(=O)CSc1ccc2nnc(CCNS(=O)(=O)c3ccccc3)n2n1,.,?,.,-13%,18µM*,.
Cc1cc(Nc2cccc(Cl)c2)nc(N2CCOCC2)n1,-8%,?,2,-18%,15µM*,-14%
CS(=O)(=O)N1CCc2cc(C(=O)Nc3ccc(Cl)c(C(F)(F)F)c3)ccc21,.,8.2µM*,.,-16%,18µM*,.
COc1ccc(C(O)(c2ccccc2OC)C(CN2CCOCC2)c2ccccc2)cc1 (stereo not given),-4%,?,-6,-7%,?,-14%
O=C(NCc1ccc2c(c1)OCO2)c1ccc2c(c1)N(Cc1c(F)cccc1Cl)C(=O)CS2,-8%,23µM*,4,-9%,?,-11%
O=C(NCc1ccc(F)cc1)C1CCc2nnc(C3CCN([S+](=O)([O-])c4ccccc4)CC3)n21 (stereo not given),.,.,.,1%[6.33 µM],.,.

# Source: PubChem BioAssay
